11 molecules from PubChem BioAssay (EPA / NIEHS) can be followed below.

Where “and” joins values, the source holds several entries; their conditions need not be identical. Identical values can stand only once. Where a structure was tested more than once in an assay, its records may differ in their call. Calls of active or inactive are those of the source. The calls were made as follows: active = hit-call score of the fitted dose curve at least 0.9, where 1 is the maximum; inactive = score below 0.9.

Read-out in experiment [1]: Human Leukocyte Antigen - DR isotype (HLADR), HLA-DRA (gene 3122)
The experiment can be described thus: BSK_BE3C_HLADR: BioMAP Diversity Plus: BE3C Assay for Human Leukocyte Antigen - DR isotype (HLADR) Biomarker Activity (AID 2283032). As to conditions: primary human bronchial epithelial cells; actives raise or lower the signal. An outline of the steps: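 Cell-surface HLA-DR ELISA readout at 24 h after dosing in the BE3C primary human lung bronchial epithelial system; gain or loss of signal against DMSO, with parallel sulforhodamine B staining of total protein for overt cytotoxicity.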

Read-out in experiment [2]: Vascular cell adhesion molecule 1 (VCAM1), VCAM1 (gene 7412)
The experiment can be described thus: BSK_4H_VCAM1: BioMAP Diversity Plus: 4H Assay for Vascular cell adhesion molecule 1 (VCAM1) Biomarker Activity (AID 2283033).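 As to outcome: cell-surface VCAM-1 protein measured by ELISA.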 As to conditions: primary human endothelial cells (HUVEC); actives raise or lower the signal. An outline of the steps: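 VCAM-1 ELISA read 24 h after chemical dosing of HUVEC in the BioMAP 4H system, with gain or loss of signal fitted relative to DMSO. Parallel SRB staining (560 nm) checked overt cytotoxicity.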

Read-out in experiment [3]: Interferon-gamma inducible Protein 10 (IP10), CXCL10 (gene 3627)
Put plainly: BSK_BE3C_IP10: BioMAP Diversity Plus: BE3C Assay for Interferon-gamma inducible Protein 10 (IP10) Biomarker Activity (AID 2283034). As to conditions: primary human bronchial epithelial cells; actives raise or lower the signal. An outline of the steps:
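IP-10 quantified by ELISA in human primary bronchial epithelial cell cultures at 24 hours post-dosing. Gain or loss of signal fitted relative to DMSO; parallel SRB staining assessed overt cytotoxicity.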

Read-out in experiment [4]: Monokine induced gamma interferon (MIG), CXCL9 (gene 4283)
The experiment can be described thus: BSK_BE3C_MIG: BioMAP Diversity Plus: BE3C Assay for Monokine induced gamma interferon (MIG) Biomarker Activity (AID 2283035). As to conditions: primary human bronchial epithelial cells; actives raise or lower the signal. The procedure, abridged:
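hu bronchial epithelial 1° cells, 24 h cpd; MIG by ELISA; bidirectional fit, DMSO = baseline.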

Read-out in experiment [5]: Transforming growth factor beta 1 (TGFb1), TGFB1 (gene 7040)
The experiment can be described thus: BSK_BE3C_TGFb1: BioMAP Diversity Plus: BE3C Assay for Transforming growth factor beta 1 (TGFb1) Biomarker Activity (AID 2283036;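 also: TGF-b1 protein level measured by ELISA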). As to conditions: primary human bronchial epithelial cells; actives raise or lower the signal. An outline of the steps: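 ELISA readout of TGF-b1 from human lung bronchial epithelial primary cells, taken 24 h post-treatment. Gain or loss of signal fitted relative to DMSO baseline, with parallel SRB staining for overt cytotoxicity.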

Read-out in experiment [6]: Plasminogen activator inhibitor-1 (PAI1), SERPINE1 (gene 5054)
The experiment can be described thus: BSK_BE3C_PAI1: BioMAP Diversity Plus: BE3C Assay for Plasminogen activator inhibitor-1 (PAI1) Biomarker Activity (AID 2283037). As to conditions: primary human bronchial epithelial cells; actives raise or lower the signal. An outline of the steps: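 PAI-1 was measured by ELISA in human primary bronchial epithelial cultures 24 h after chemical dosing, with cytotoxicity checked by SRB total-protein staining in parallel cultures. Activity was fitted in both directions relative to DMSO.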

Read-out in experiment [7]: urokinase plasminogen activator (uPA), PLAU (gene 5328)
The experiment can be described thus: BSK_BE3C_uPA: BioMAP Diversity Plus: BE3C Assay for urokinase plasminogen activator (uPA) Biomarker Activity (AID 2283038).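 As to outcome: uPA protein level quantified by ELISA in cell cultures; uPA read one day after compound addition.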 As to conditions: primary human bronchial epithelial cells; actives raise or lower the signal. The procedure, abridged:
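Human primary bronchial epithelial cells were exposed to chemical for 24 h, then uPA levels were measured by ELISA. Responses were fitted bidirectionally against DMSO as negative control and baseline. Parallel SRB staining of total protein gauged overt cytotoxicity.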

Read-out in experiment [8]: Urokinase-type plasminogen activator receptor (uPAR), PLAUR (gene 5329)
The experiment can be described thus: BSK_BE3C_uPAR: BioMAP Diversity Plus: BE3C Assay for Urokinase-type plasminogen activator receptor (uPAR) Biomarker Activity (AID 2283039).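 As to outcome: cells exposed to compound for one day before measurement.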 As to conditions: primary human bronchial epithelial cells; actives raise or lower the signal. An outline of the steps: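 uPAR levels were measured by ELISA after 24 h compound treatment of primary human bronchial epithelial cells, fitted in both directions relative to DMSO. Parallel SRB staining served as the cytotoxicity read-out.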

Read-out in experiment [9]: Interleukin-6 (IL6), IL6 (gene 3569)
The experiment can be described thus: BSK_CASM3C_IL6: BioMAP Diversity Plus: CASM3C Assay for Interleukin-6 (IL6) Biomarker Activity for (AID 2283040). As to conditions: primary human coronary artery smooth muscle cells; actives raise or lower the signal.

Read-out in experiment [10]: Tissue plasminogen activator (tPA), PLAT (gene 5327)
The experiment can be described thus: BSK_BE3C_tPA: BioMAP Diversity Plus: BE3C Assay for Tissue plasminogen activator (tPA) Biomarker Activity (AID 2283041).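 As to outcome: tPA level quantified by ELISA one day after compound addition.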 As to conditions: primary human bronchial epithelial cells; actives raise or lower the signal. The procedure, abridged: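 tPA measured by ELISA 24 h after dosing human primary bronchial epithelial cells (BE3C system). Changes in either direction were fitted against DMSO. Parallel cultures were stained with SRB to flag overt cytotoxicity.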

`O=C1OC[C@H](Cc2cccc(O)c2)[C@H]1Cc1cccc(O)c1`: the outcome in [1], in experiment [2], in experiment [3], in [4], in [5] and in [6] was inactive. In addition, the outcome in experiment [7], in experiment [8], in [9] and in [10] was inactive.
As for `c1ccc(Oc2ccccc2)cc1`, the outcome in experiment [1], in [3], in experiment [4], in experiment [5], in [6] and in experiment [7] was inactive. The outcome in [8], in experiment [9] and in [10] was inactive. Besides, the AC50 in experiment [2] is 28.8 µM (active).
Consider `COc1ccc(OC)c(N=Nc2c(O)ccc3ccccc23)c1`, for which the AC50 in [1] was 3.41 µM (active); in [2] it was 20 µM (active); in experiment [3] it was 6.72 µM (active); in experiment [8] it was 5.41 µM (active). Also, the outcome in [4], in experiment [5], in experiment [6], in experiment [7], in experiment [9] and in experiment [10] was inactive.
Take `CC(C)(C)CC(C)(C)c1ccc(OCCOCC[N+](C)(C)Cc2ccccc2)cc1`: the AC50 is 7.59 µM (active) in experiment [1]; 7.35 µM (active) in experiment [2]; 8.05 µM (active) in experiment [3]; 8.97 µM (active) in [4]; 0.992 µM (active) in experiment [6]; 5 µM (active) in experiment [7]. Moreover, the figures for the concentration at half-maximal activity (AC50) in [8] and in experiment [9] were 3.16 µM (active) and 8 µM (active), respectively. The result in experiment [5] and in experiment [10] was inactive.
As to `CN(c1nccc(=O)[nH]1)C1CCN(c2nc3ccccc3n2Cc2ccc(F)cc2)CC1`, the result in experiment [1], in [3], in [4], in [5], in [6] and in [7] was inactive. The result in experiment [8], in experiment [9] and in [10] was inactive. Moreover, the AC50 in experiment [2] is 0.0185 µM (active).
Consider `CS(=O)(=O)c1ccc(C2=C(c3ccccc3)C(=O)OC2)cc1`, for which the outcome in experiment [1], in experiment [2], in experiment [3], in experiment [4], in [5] and in [6] was inactive. Moreover, the outcome in [7], in experiment [8], in experiment [9] and in [10] was inactive.
`CCN(CC)C(=O)N(CC)CC`: the outcome in [1], in experiment [2], in experiment [3], in [4], in [5] and in experiment [6] was inactive. The outcome in experiment [7], in experiment [8], in experiment [9] and in experiment [10] was inactive.
For the molecule `C[C@@H]1CCN(C(=O)[C@H](CCCN=C(N)N)NS(=O)(=O)c2cccc3c2NC[C@H](C)C3)[C@@H](C(=O)O)C1`, the outcome in experiment [1], in experiment [2], in [3], in experiment [4], in experiment [5] and in experiment [6] was inactive. For the same molecule, the outcome in experiment [7], in experiment [8], in [9] and in [10] was inactive.
Turning to `CCOC(=O)C(C#N)=C(c1ccccc1)c1ccccc1`, the result in experiment [1], in experiment [2], in [3], in experiment [4], in experiment [6] and in [7] was inactive. For the same molecule, the result in experiment [8], in experiment [9] and in [10] was inactive. Besides, the AC50 in [2] was 36.9 µM (active).
Take `C=C(C)[C@H]1CC=C(C)C(=O)C1`: the result in experiment [1], in experiment [2], in experiment [3], in experiment [4], in experiment [5] and in [6] was inactive. Further, the outcome in [7], in [8], in [9] and in experiment [10] was inactive.
In the case of `CC1(C)CCC[C@]2(C)[C@H]3CCO[C@]3(C)CC[C@@H]12`, the AC50 in experiment [1] was 23.9 µM (active) and 28.6 µM (active); in experiment [2], 30.4 µM (active); in experiment [6], 36.4 µM (active); in experiment [7], 26.2 µM (active); in [9], 31.5 µM (active) and 16.6 µM (active); in experiment [10] it was 23 µM (active) and 20 µM (active). Further, the result in experiment [2], in experiment [3], in [4], in [6], in experiment [7] and in experiment [8] was inactive.

As usually defined, the AC50 is the concentration giving half of the maximal activity seen.
